# A number with no mark means an inactive call.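 The calls were made as follows: active = MAPPIT score above the 99th percentile of random reference set scores in the same batch; inactive = at or below it.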
# Legend:
# Assay in all cases: MAPPIT interaction score (arbitrary units); higher = stronger binary interaction signal, active = hit call of the paper
# [1] = biological target: BORCS6; settings: MAPPIT configuration: N-C; pair source set: screen_3
# [2] = biological target: Baldspot; settings: MAPPIT configuration: N-C; pair source set: screen_4
# [3] = biological target: EMC5; settings: MAPPIT configuration: N-C; pair source set: screen_3
# [4] = biological target: Ude; settings: MAPPIT configuration: N-C; pair source set: screen_3
# [5] = biological target: Bet1; settings: pair source set: Lit-BM-16
# [6] = biological target: Bfc; settings: MAPPIT configuration: N-C; pair source set: screen_4
# [7] = biological target: CG17376; settings: MAPPIT configuration: N-N; pair source set: screen_1
# [8] = biological target: CG42565; settings: MAPPIT configuration: N-C; pair source set: screen_4
# [9] = biological target: CG42688; settings: MAPPIT configuration: N-C; pair source set: screen_4
# [10] = biological target: aspr; settings: MAPPIT configuration: N-N; pair source set: Curagen_low_conf
# [11] = biological target: fok; settings: MAPPIT configuration: N-C; pair source set: screen_3
# [12] = biological target: BicD; settings: MAPPIT configuration: N-C; pair source set: Lit-BM-16
# [13] = biological target: Bin1; settings: MAPPIT configuration: N-N; pair source set: Lit-BM-16
# [14] = biological target: Dhx15; settings: MAPPIT configuration: N-N; pair source set: DPIM
# [15] = biological target: p53; settings: MAPPIT configuration: N-N; pair source set: Finley_Y2H
# 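Also: HEK293T cells with Epo stimulation, STAT-responsive firefly luciferase reporter, fold induction versus unstimulated cells divided by the larger fold induction of two negative controls lacking either bait or prey.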
binder,measurement,setting,value
Blos1 (protein) MLTSMVKEHHKEQAKRKQEQEVRRKEAIEASNELTQSLVDTLNVGVAQAYLNQKRLDAEAKQLHLGATNFAKQTHQWLQLIDQFSTALKDLGDVENWARSIEGDMHTINQTLELAYKASRATQTSSGAGTSLEASTSASASANPSAT,MAPPIT interaction score,[1],2.8
oxt (protein) MEQSVSARWLKRYRAFFLILLLIVAIQLFLAYKSLDIVGGGSGSGFDAAEAPASPPPPHAQARVQPPARTKLTAQQLGFQPECDILAREAISALQRAKTKDCREHIAQIACAIQAGRFYAPQLRSSCPAGNHTANVSLGCFKDEKDRRLLAGYYSSSKTSNSPAKCVELCLQSGYPYAGVQYGRECFCGYDPPPKASKLPDSSCNTKCLGNAKEICGGFYAMNIYETGIAKFTAQLAATTPSEETKRVRIAFLLTLNGRALRQVHRLLKALYAPEHVYYIHVDERQDYLYRKLLELESKFPNIRLARKRFSTIWGGASLLTMLLQCMEDLLQSNWHWDFVINLSESDFPVKTLDKLVDFLSANPGRNFVKGHGRETQKFIQKQGLDKTFVECDTHMWRIGDRKLPAGIQVDGGSDWVALSRPFVGYVTHPREDDELLQALLKLFRHTLLPAESFFHTVLRNTKHCTSYVDNNLHVTNWKRKQGCKCQYKHVVDWCGCSPNDFKPEDWPRLQATEQKSLFFARKFEPVINQAVLLQLEEWLYGPYTSEYANLHGYWQSLYHHEDVHGSGDDLARSIGDSVMRLSARQAKLYPLELIELTHYLHRDQYKGFLVRYRARGSTGKPLHLETRVRPTQQGKLARNARFSKRLRNFEVSTDFDQKEQIARNFGKLLGPQSDLLLSYTLQANADSGAASHSYNLTLLWIDPLGRLQDFNELHVEDSTSDVINHSKTLLKHPITPGIWTAKLIGRNSIYAQLKFLIAPLAYYKGYPLAKSSDAEALNAGLTVALPEDFEMPVEWQQHLQTDDEQFTMREESLAKGKMLGQELHSWIDGLVGQFFQLRESCVVEADSEVSLPLCSDAPWSSLAPDPKSDVDALLK,MAPPIT interaction score,[2],0.0528
same,MAPPIT interaction score,[3],-0.000675
same,MAPPIT interaction score,[4],0.189
Gos28 (protein) MGGSSYDVLRKQARSLENEIDLKLVAFSKIGAGSGGGGSGGLGGVDTSPLLGEHVFDSLSEEIEQMLEKLSSLNESMSDLPASGAAAMHTLQRHREILQGYRQEFNKICANHTMRIEREELLRGSGLATSSGSPSISGLNRREMYLKESGHLNSASHLVNDQINIAIETRDHLHAQRQAFKRLQTRFNDISNRFPLISSLIQRINIKKRRDSLILGAVIGFCVILLLLYAFN,MAPPIT interaction score,[5]; MAPPIT configuration: N-C,-0.272
same,MAPPIT interaction score,[5]; MAPPIT configuration: N-N,-0.1
disco (protein) MEHIMNPFMSPAYLLGHGPHSHQHVHSHLPSHPQPNAASPASSPGGSSGSGSGSAAGSGTGSGSSLKPRRWGSPPINLAGQFINPATGKKRVQCSICFKTFCDKGALKIHFSAVHLREMHKCTVEGCNMVFSSRRSRNRHSANPNPKLHSPHIRRKISPHDGRTAQQFPVFSPGTAAAAAAVAGRLPVAFPGLLPPPPPHHGHHPYVMFGGQAGLHGLGLLSTGCQDPDSGSVDNEQDADPEDDNDFVYVDMQANSSSPAASSEDQEEHERDNEQDEEMHCSLSLASSSSIAADEERAADQPLDFSLHKRRKSEQDREQEQEQEQEREREAEKEQEQDVESDKEHEPEQEHELEREKRSPSDAFSMDQLLGKRKRHDSTASSSACSTAAASSASSSSASASANPPQTSIKMDLDPDSDSAYMTSRRQMLPLPVLDLEEHHHLRLLQTQMFAAAAAAAATSQAPPTAFLPAGSPVDLAKDSPPMWSLLSEMYRSMLLKTQHQQYNHHHQLQQQHQQEQHHHLTLSHHHQEQHHHLGHHHMGHHHHHHHQHHQQQPQQQSPAATNAPISV,MAPPIT interaction score,[6],1.54
same,MAPPIT interaction score,[7],0.354
same,MAPPIT interaction score,[8],2.57
same,MAPPIT interaction score,[9],2.18
same,MAPPIT interaction score,[10],-0.256
same,MAPPIT interaction score,[11],0.776
BicD (protein) MSSASNNGPSADQSVQDLQMEVERLTRELDQVSSASAQSAQYGLSLLEEKSALQQKCEELETLYDNTRHELDITQEALTKFQTSQKVTNKTGIEQEDALLNESAARETSLNLQIFDLENELKQLRHELERVRNERDRMLQENSDFGRDKSDSEADRLRLKSELKDLKFRETRMLSEYSELEEENISLQKQVSSLRSSQVEFEGAKHEIRRLTEEVELLNQQVDELANLKKIAEKQMEEALETLQGEREAKYALKKELDGHLNRESMYHISNLAYSIRSNMEDNASNNSDGEEENLALKRLEADLSTELKSPDGTKCDLFSEIHLNELKKLEKQLESMESEKTHLTANLREAQTSLDKSQNELQNFMSRLALLAAHVDALVQLKKQIDVKEQGKEGGQKKDELEQQLRALISQYANWFTLSAKEIDGLKTDIAELQKGLNYTDATTTLRNEVTNLKNKLLATEQKSLDLQSDVQTLTHISQNAGQSLGSARSTLVALSDDLAQLYHLVCTVNGETPTRVLLDHKTDDMSFENDSLTAIQSQFKSDVFIAKPQIVEDLQGLADSVEIKKYVDTVSDQIKYLKTAVEHTIDMNKHKIRSEGGDALEKVNTEEMEELQEQIVKLKSLLSVKREQIGTLRNVLKSNKQTAEVALTNLKSKYENEKIIVSDTMSKLRNELRLLKEDAATFSSLRAMFAARCEEYVTQVDDLNRQLEAAEEEKKTLNQLLRLAVQQKLALTQRLEEMEMDREMRHVRRPMPAQRGTSGKSSFSTRPSSRNPASSNANPF,MAPPIT interaction score,[12],-0.381
bcd (protein) MAQPPPDQNFYHHPLPHTHTHPHPHSHPHPHSHPHPHHQHPQLQLPPQFRNPFDLLFDERTGAINYNYIRPYLPNQMPKPDVFPSEELPDSLVMRRPRRTRTTFTSSQIAELEQHFLQGRYLTAPRLADLSAKLALGTAQVKIWFKNRRRRHKIQSDQHKDQSYEGMPLSPGMKQSDGDPPSLQTLSLGGGATPNALTPSPTPSTPTAHMTEHYSESFNAYYNYNGGHNHAQANRHMHMQYPSGGGPGPGSTNVNGGQFFQQQQVHNHQQQLHHQGNHVPHQMQQQQQQAQQQQYHHFDFQQKQASACRVLVKDEPEADYNFNSSYYMRSGMSGATASASAVARGAASPGSEVYEPLTPKNDESPSLCGIGIGGPCAIAVGETEAADDMDDGTSKKTTLQILEPLKGLDKSCDDGSSDDMSTGIRALAGTGNRGAAFAKFGKPSPPQGPQPPLGMGGVAMGESNQYQCTMDTIMQAYNPHRNAAGNSQFAYCFN,MAPPIT interaction score,[13],0.579
same,MAPPIT interaction score,[14],1.72
same,MAPPIT interaction score,[15],-0.0711
